tim10-1 inh – inhibits growth of tim10-1 mutant yeast | S. cerevisiae tim10-1 ts strain growth, BacTiter-Glo, 24 h | inhibition, % at 20 µM | 2.2% of 330,000 active | AID 463190;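 active = inhibition of at least 40%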;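 also: mutant grown at 25 °C; 0% = DMSO wells with yeast and 100% = wells holding no yeast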
Calb FLC – affects C. albicans growth with fluconazole; C. albicans CaCi-2 (fluconazole-resistant clinical isolate) + fluconazole, Alamar Blue growth, 48 h; growth inhibition, % (test concentration not listed); 0.57% of 300,000 active; AID 1979;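 active = growth inhibition above about 58% in most replicates, limit read from the data, passing the limit was not always enough; inconclusive = exactly half the replicates above a set limit; inactive = most replicates below a set limit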;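 also: all wells also contain fluconazole at 8 µg/ml as a sub-toxic cotreatment; 0% = median of DMSO wells and 100% = median of geldanamycin control wells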
tim23-1 inh – growth inhibitors of tim23-1 mutant yeast; 1.3% of 330,000 active; inhibition, % at 20 µM; S. cerevisiae tim23-1 growth, BacTiter-Glo luminescence, 24 h;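 active = growth inhibition of the mutant yeast at or above 50%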;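 also: temperature-sensitive mutant grown at 25 °C; plate controls were DMSO-treated mutant yeast for no effect and medium wells lacking yeast for full effect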
SKKanGAS inh – blocks kanamycin growth of S. pyogenes SKKanGAS strain. BacTiter-Glo, 6 h. inhibition, % at 7.5 µM. 1.3% of 300,000 active. AID 1662;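 active = mean replicate score, as percent of positive control median, at least 50; inconclusive = mean below 50 but one replicate at or above 50; inactive = mean and every replicate below 50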;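 also: strain carries kanamycin resistance gene driven by streptokinase promoter and grows in 40 µg/ml kanamycin; loss of luminescence reflects streptokinase promoter inhibition or plain growth inhibition; 0% = median of DMSO wells and 100% = positive control at its reference dose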
TIM10 inh – growth inhibitors of TIM10 yeast strain | S. cerevisiae TIM10 strain growth, BacTiter-Glo luminescence, 24 h | inhibition, % at 10 µM | 1.4% of 330,000 active;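 active = inhibition of 40% or more at the single tested concentration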;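 also: wild-type TIM10 isogenic control strain grown at permissive 25 °C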
PfHsp90 set2 – growth inhibition of yeast expressing Plasmodium Hsp90; AID 504621; S. cerevisiae expressing PfHsp90, BacTiter-Glo ATP, 48 h; yeast lacking PDR1 and PDR3 efflux regulators; 0.32% of 310,000 active; inhibition, % at 9.4 µM;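 active = every replicate shows inhibition above about 80%, whatever the replicate mean, limit read from the data; inconclusive = mean inhibition reaches the set limit but some replicate falls short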;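 also: 0% = DMSO neutral controls and 100% = 20 µM radicicol positive controls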
tim10-1 conf – confirmation of tim10-1 mutant yeast growth inhibitors. S. cerevisiae tim10-1 ts strain growth, BacTiter-Glo, 24 h. 56% of 7,400 active. shares compounds with tim10-1 inh. inhibition, % at 20 µM. AID 463213;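 active = inhibition of yeast growth at or above a set limit in either of two repeat tests at 20 µM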;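 also: tim10-1 mutant grown at permissive 25 °C to find synthetic lethal compounds; 0% = DMSO yeast wells and 100% = medium wells without yeast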
tim10 confirm – confirmation of TIM10 yeast growth inhibitors; shares compounds with TIM10 inh; S. cerevisiae tim10 strain growth, BacTiter-Glo luminescence, 24 h; inhibition, % at 10 µM; 63% of 4,600 active;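 active = inhibition of yeast growth at or above a set limit in either of two replicates at 10 µM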;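 also: this counterscreen used the strain with wild-type TIM10; 0% = yeast with DMSO and 100% = medium wells lacking yeast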
tim23-1 confirm – confirmation of tim23-1 mutant yeast growth inhibitors. shares compounds with tim23-1 inh. S. cerevisiae tim23-1 growth, BacTiter-Glo luminescence, 24 h. inhibition, % at 20 µM. 83% of 4,400 active;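 active = inhibition above about 39% in either of two replicate wells at 20 µM, limit read from the data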;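 also: temperature-sensitive tim23-1 mutant grown at 25 °C; 0% = DMSO wells with yeast and 100% = medium wells without yeast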
Numbers without * were called inactive. An excerpt weighted towards active compounds, which were near 4.7% of everything screened.

`CCC(C)n1c(/C=C/c2ccccc2)nc2ccccc21` (stereo not drawn) gave tim10-1 inh 45*, Calb FLC 9, tim23-1 inh 53*, SKKanGAS inh -3, TIM10 inh 44*, PfHsp90 set2 -11, tim10-1 conf 35*, tim10 confirm 23 and tim23-1 confirm 50*.
For Cc1cc(O)c(C(=O)/C=C/c2ccc(Cl)cc2)c(=O)o1 the results were tim10-1 inh 47*, Calb FLC -3, tim23-1 inh 53*, SKKanGAS inh 20, TIM10 inh 33, PfHsp90 set2 4, tim10-1 conf 40* and tim23-1 confirm 52*.
`Cc1ccc(N2CC(NC(=O)C3CC3)CC2=O)cc1` (stereo not drawn) gave tim10-1 inh -11, Calb FLC -5, tim23-1 inh -1, SKKanGAS inh 0 and TIM10 inh -2.
`O=C(Nc1nc(-c2cccs2)c(C(=O)C(F)(F)F)s1)c1ccccc1` gave tim10-1 inh 61*, Calb FLC 20, tim23-1 inh 69*, SKKanGAS inh 7, TIM10 inh 33, PfHsp90 set2 -11, tim10-1 conf 50* and tim23-1 confirm 70*.
`Cc1[nH]n(-c2ccccc2)c(=O)c1C(C[N+](=O)[O-])c1ccc(Cl)cc1` (stereo not drawn) gave tim10-1 inh 58*, Calb FLC -31, tim23-1 inh 86*, SKKanGAS inh 7, TIM10 inh 49*, tim10-1 conf 48*, tim10 confirm 28 and tim23-1 confirm 84*.
For CCn1ncc([N+](=O)[O-])c1C(=O)Nc1nc2cccc(C)c2s1 the results were tim10-1 inh 47*, Calb FLC 26, tim23-1 inh 51*, SKKanGAS inh 12, TIM10 inh 32, PfHsp90 set2 -12, tim10-1 conf 24 and tim23-1 confirm 50*.
Screening O=C1N(Cc2ccccc2)CC2(Br)COCOC12O (stereo not drawn) returned PfHsp90 set2 -28.
For c1ccc2c(c1)OCCOCCOCCOCCOc1ccccc1OCCOCCOCCO2 the results were tim10-1 inh 22, Calb FLC 5, tim23-1 inh 29, SKKanGAS inh -6, TIM10 inh 12 and PfHsp90 set2 1.
`Cn1c(N)c(C(=O)COC(=O)c2cc(S(=O)(=O)NCc3ccccc3)ccc2O)c(=O)n(C)c1=O` gave PfHsp90 set2 0.
`CCc1ccccc1NC(=S)/N=C(\N)Nc1nc(C)c2cc(C)ccc2n1` gave tim10-1 inh 45*, Calb FLC 8, tim23-1 inh 43, SKKanGAS inh -6, TIM10 inh 44*, PfHsp90 set2 -9, tim10-1 conf 15 and tim10 confirm -13.
Screening CC(C)(C)c1nn(-c2ccccc2)c2[nH]c(=O)c(CNCc3ccco3)cc12 returned tim10-1 inh 36, Calb FLC -5, tim23-1 inh 38, SKKanGAS inh 19, TIM10 inh 23 and PfHsp90 set2 -4.
For CCCCCCCCCCC[N+](C)(C)CC/C=C1/c2ccccc2Sc2ccc(Cl)cc21 the results were tim10-1 inh 98*, Calb FLC 84*, tim23-1 inh 89*, SKKanGAS inh 90*, TIM10 inh 82*, PfHsp90 set2 107*, tim10-1 conf 97*, tim10 confirm 82* and tim23-1 confirm 94*.
`O=C(NC(=S)Nc1ccc2c(c1)OCCO2)c1cccc(Br)c1` gave tim10-1 inh 45*, Calb FLC 1, tim23-1 inh 51*, SKKanGAS inh -1, TIM10 inh 45*, PfHsp90 set2 -32, tim10-1 conf 21, tim10 confirm 0 and tim23-1 confirm 42*.
CN(C)CCCN(C(=O)c1ccc(S(=O)(=O)N2CCc3ccccc32)cc1)c1nc2ccc(F)cc2s1 was read as tim10-1 inh 40, Calb FLC -3, tim23-1 inh 22, SKKanGAS inh 7, TIM10 inh 15, PfHsp90 set2 -3 and tim10-1 conf 26.
For N/C(=N\OC(=O)c1ccc(Cl)cc1Cl)c1ccccc1 the results were tim10-1 inh 62*, Calb FLC 4, tim23-1 inh 82*, SKKanGAS inh 16, TIM10 inh 87*, PfHsp90 set2 -4, tim10-1 conf 55*, tim10 confirm 84* and tim23-1 confirm 78*.
For CC(=O)c1c(C)[nH]c(C(=O)OCC(=O)Nc2nnc(-c3ccccc3)o2)c1C the results were tim10-1 inh 0, tim23-1 inh 0, TIM10 inh -5 and PfHsp90 set2 -26.
Cc1ccc(-c2nc(N/N=C/c3cccnc3)c3ccccc3n2)cc1 was read as tim10-1 inh 76*, Calb FLC -9, tim23-1 inh 84*, SKKanGAS inh 15, TIM10 inh 66*, PfHsp90 set2 17, tim10-1 conf 74*, tim10 confirm 59* and tim23-1 confirm 85*.
CC1=NN(c2ccccc2)C(=O)/C1=C/c1ccc(-c2ccc(C)c(C(=O)O)c2)o1 was read as tim10-1 inh 48*, Calb FLC -2, tim23-1 inh 66*, SKKanGAS inh 9, TIM10 inh 34, PfHsp90 set2 8, tim10-1 conf 35* and tim23-1 confirm 59*.
O=C1CC(c2ccccc2)CC(O)=C1C=Nc1cccc(Cl)c1 (stereo not drawn) was read as tim10-1 inh 89*, Calb FLC 19, tim23-1 inh 85*, SKKanGAS inh 3, TIM10 inh 90*, PfHsp90 set2 105*, tim10-1 conf 79*, tim10 confirm 94* and tim23-1 confirm 85*.
`Cc1ccc(N=Cc2cc(Br)cc(Cl)c2O)cc1` gave tim10-1 inh 51*, Calb FLC 1, tim23-1 inh 77*, SKKanGAS inh 12, TIM10 inh 33, PfHsp90 set2 -61, tim10-1 conf 17 and tim23-1 confirm 78*.
`O=C1S/C(=C\c2ccc(N3CCOCC3)o2)C(=O)N1Cc1ccc(F)cc1` gave tim10-1 inh 33, tim23-1 inh 17, TIM10 inh 19 and PfHsp90 set2 13.
`COc1ccc(S(=O)(=O)N2CCC3(CC2)OCCN3S(=O)(=O)c2c(C)cc(C)cc2C)cc1` gave tim10-1 inh 29, Calb FLC -17, tim23-1 inh 11, SKKanGAS inh -4, TIM10 inh 4 and PfHsp90 set2 -11.

Compound activity: PubChem, several laboratories
